The panel holds about 83,000 compounds, 20% with a hit somewhere; the sample as a whole holds those more often.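 Values shown are percent growth following 48 h exposure of cells in 96-well plates to a single concentration of compound; below 10 was considered active.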 Calls of active or inactive are those of the source.
Key:
Assay in all cases: NCI-60 one-dose screen, 48 h (100 = growth as untreated, 0 = no growth, -100 = all killed)
Conditions in all cases: 10 µM unless noted
DU-145 prostate = test system: DU-145 prostate
K-562 leukemia = test system: K-562 leukemia
MALME-3M melanoma = test system: MALME-3M melanoma
MDA-MB-231 breast = test system: MDA-MB-231 breast
RXF 393 renal = test system: RXF 393 renal
SF-268 CNS = test system: SF-268 CNS
SF-295 CNS = test system: SF-295 CNS
SF-539 CNS = test system: SF-539 CNS
UACC-257 melanoma = test system: UACC-257 melanoma
M14 melanoma = test system: M14 melanoma

Measured: growth

CSc1ccc(/C(=N/N=C(N)N)c2ccc(Cl)cc2)cc1
active: DU-145 prostate 9.65% | K-562 leukemia 1.76% | MDA-MB-231 breast 7.57% | SF-295 CNS 8.73% | SF-539 CNS -10.3% | M14 melanoma -90.9%
inactive: MALME-3M melanoma 22.5% | RXF 393 renal 16.5% | SF-268 CNS 19.3% | UACC-257 melanoma 57.8%

COc1ccccc1N1CCN(C2=C(Cl)C(=O)c3ncccc3C2=O)CC1
inactive: DU-145 prostate 48% | MALME-3M melanoma 58.8% | MDA-MB-231 breast 86.4% | RXF 393 renal 71% | SF-268 CNS 87.6% | SF-295 CNS 107% | SF-539 CNS 95% | UACC-257 melanoma 95% | M14 melanoma 88.1%
active: K-562 leukemia 9.05%

O=C1Nc2ccc(F)cc2/C1=C\C(=O)c1ccc(NS(=O)(=O)c2ccccc2)cc1
inactive: DU-145 prostate 92.1% | K-562 leukemia 49.1% | MALME-3M melanoma 79.7% | MDA-MB-231 breast 90.4% | RXF 393 renal 72.3% | SF-268 CNS 97.9% | SF-295 CNS 96.4% | SF-539 CNS 97.5% | UACC-257 melanoma 95.9% | M14 melanoma 90.7%

O=C1[C@H]2Cc3c([nH]c4ccccc34)[C@H](c3ccc(Cl)cc3)N2C(=O)CN1C1CCN(CC2CCCCC2)CC1
active: K-562 leukemia 6.81% | M14 melanoma -56%
inactive: DU-145 prostate 74.6% | MALME-3M melanoma 45.8% | MDA-MB-231 breast 87% | RXF 393 renal 45.8% | SF-268 CNS 60.2% | SF-295 CNS 97.4% | SF-539 CNS 66.2% | UACC-257 melanoma 75.1%

O=C(CCCCCCNC(=O)C(O)(O)C(F)(F)F)Nc1ccc(Br)cc1
inactive: K-562 leukemia 15.2% | MALME-3M melanoma 10.1% | MDA-MB-231 breast 28.4% | SF-539 CNS 18.5% | UACC-257 melanoma 15.5% | M14 melanoma 25.1%
active: DU-145 prostate 0.633% | RXF 393 renal -38.1% | SF-268 CNS 8.01% | SF-295 CNS -25.3%

Nc1nc(=O)n([C@H]2C[C@H](O)[C@@H](CO)O2)cc1C=O
inactive: DU-145 prostate 71.7% | K-562 leukemia 97.2% | MALME-3M melanoma 114% | MDA-MB-231 breast 85.1% | RXF 393 renal 103% | SF-268 CNS 110% | SF-295 CNS 103% | SF-539 CNS 100% | UACC-257 melanoma 115% | M14 melanoma 105%

C/C(=C(\c1ccc(O)cc1)c1ccc(OCCN2CCCCCC2)cc1)c1ccc(Cl)cc1
active: DU-145 prostate -86.4% | K-562 leukemia 5.91% | MALME-3M melanoma -80.3% | MDA-MB-231 breast -85% | RXF 393 renal -87.4% | SF-268 CNS -62.5% | SF-295 CNS -93.7% | SF-539 CNS -91.8% | UACC-257 melanoma -81.8% | M14 melanoma -86.5%

CC1=C(C)C(=O)C(Nc2cccc(C(=O)OC(C)(C)C)c2)=CC1=O
inactive: DU-145 prostate 69.9% | K-562 leukemia 77.2% | MALME-3M melanoma 64.9% | MDA-MB-231 breast 66.2% | RXF 393 renal 73.4% | SF-268 CNS 80.5% | SF-295 CNS 94.3% | SF-539 CNS 89.9% | UACC-257 melanoma 62.5% | M14 melanoma 88.3%

CN(C)c1ccc(-c2cc(-c3c[nH]c4ccccc34)nc(N)c2C#N)cc1
inactive: DU-145 prostate 49.2% | K-562 leukemia 17.5% | MALME-3M melanoma 64.4% | MDA-MB-231 breast 36% | SF-268 CNS 52.3% | SF-295 CNS 26.8% | SF-539 CNS 37.5% | UACC-257 melanoma 56.9%
active: RXF 393 renal 2.37% | M14 melanoma -27.1%

O=C(Nc1cccc(Cl)c1)Nc1nc2cc([N+](=O)[O-])ccc2o1
inactive: DU-145 prostate 52.7% | K-562 leukemia 37.8% | MALME-3M melanoma 29.7% | MDA-MB-231 breast 61.4% | RXF 393 renal 67.4% | SF-268 CNS 37.3% | SF-295 CNS 51% | SF-539 CNS 59.4% | UACC-257 melanoma 54.6% | M14 melanoma 39.5%

CNC(=O)Nc1ccc(Nc2cc(-c3ccc(-n4cccn4)cc3)[nH]n2)c(C)c1
inactive: DU-145 prostate 105% | K-562 leukemia 95.5% | MALME-3M melanoma 125% | MDA-MB-231 breast 123% | RXF 393 renal 141% | SF-268 CNS 103% | SF-295 CNS 109% | SF-539 CNS 98.7% | UACC-257 melanoma 115% | M14 melanoma 126%

Fc1ccc(-c2cn3c(-c4c[nH]c5ccc(Br)cc45)csc3n2)cc1
inactive: DU-145 prostate 67.4% | K-562 leukemia 90.3% | MALME-3M melanoma 51.4% | MDA-MB-231 breast 15.5% | RXF 393 renal 79.6% | SF-268 CNS 50.9% | SF-295 CNS 64.1% | SF-539 CNS 34.3% | UACC-257 melanoma 93.5% | M14 melanoma 67.4%

CCN(CC)c1ccc(/C=N/NC(=O)c2ccc(S(N)(=O)=O)cc2)c(O)c1
inactive: DU-145 prostate 31.1% | K-562 leukemia 12.4% | MDA-MB-231 breast 34% | SF-268 CNS 20.5% | SF-295 CNS 12.6%
active: MALME-3M melanoma -1.7% | RXF 393 renal -4.11% | SF-539 CNS 5% | UACC-257 melanoma -10.2% | M14 melanoma 1.08%

C=C(C)[C@@H]1CC[C@]2(COCCCNCCCN)CC[C@]3(C)[C@H](CC[C@@H]4[C@@]5(C)CC[C@H](O)C(C)(C)[C@@H]5CC[C@]43C)[C@@H]12
active: DU-145 prostate -80.8% | K-562 leukemia -9.9% | MALME-3M melanoma -83.8% | MDA-MB-231 breast -86.3% | RXF 393 renal -90.9% | SF-268 CNS -57.9% | SF-295 CNS -85.2% | SF-539 CNS -96.2% | UACC-257 melanoma -0.281% | M14 melanoma -90.3%

O=[N+]([O-])c1ccc(NC(=S)NNC(=S)Nc2ccc(Br)cc2)cc1
inactive: DU-145 prostate 104% | K-562 leukemia 49.1% | MALME-3M melanoma 89.4% | MDA-MB-231 breast 91.6% | RXF 393 renal 103% | SF-268 CNS 101% | SF-295 CNS 72.6% | SF-539 CNS 95.2% | UACC-257 melanoma 95.2% | M14 melanoma 87.9%

Cc1ccc(-c2csc(N/N=C/c3cccs3)n2)cc1
inactive: DU-145 prostate 100% | K-562 leukemia 74.4% | MALME-3M melanoma 88.8% | MDA-MB-231 breast 92.5% | RXF 393 renal 115% | SF-268 CNS 106% | SF-295 CNS 92.8% | SF-539 CNS 104% | UACC-257 melanoma 97.1% | M14 melanoma 90.4%

CCCCSC1=C(Cl)CN(c2ccccc2)C1=O
inactive: DU-145 prostate 104% | K-562 leukemia 91.6% | MALME-3M melanoma 94.6% | MDA-MB-231 breast 98.2% | RXF 393 renal 109% | SF-268 CNS 106% | SF-295 CNS 98.8% | SF-539 CNS 97.3% | UACC-257 melanoma 101% | M14 melanoma 103%

CCC(=C(c1ccc(OCCN2CCCCCC2)cc1)c1ccc(OCCN2CCCCCC2)cc1)c1ccc(Cl)cc1
inactive: DU-145 prostate 39.4% | MDA-MB-231 breast 33.6% | SF-268 CNS 56%
active: K-562 leukemia -32.8% | MALME-3M melanoma -55.4% | RXF 393 renal -72.3% | SF-295 CNS -77.3% | SF-539 CNS -79.6% | UACC-257 melanoma -55.8% | M14 melanoma -74.4%

O=C(CSc1nc2ccccc2c(=O)n1-c1ccc(S(=O)(=O)Nc2ccc(Cl)nn2)cc1)Nc1ccc(S(=O)(=O)Nc2ccc(Cl)nn2)cc1
inactive: DU-145 prostate 107% | K-562 leukemia 88.1% | MALME-3M melanoma 102% | MDA-MB-231 breast 102% | RXF 393 renal 102% | SF-268 CNS 101% | SF-295 CNS 102% | SF-539 CNS 103% | UACC-257 melanoma 101% | M14 melanoma 111%

CNC(=O)c1cc(-c2ccc(NC(=S)Nc3cccc(C(F)(F)F)c3)cc2)nc2cccnc12
inactive: DU-145 prostate 103% | K-562 leukemia 90.8% | MALME-3M melanoma 112% | MDA-MB-231 breast 96.5% | RXF 393 renal 107% | SF-268 CNS 106% | SF-295 CNS 93.3% | SF-539 CNS 100% | UACC-257 melanoma 104% | M14 melanoma 99.3%

NC(N)=NS(=O)(=O)c1ccc(N=Nc2c(N)nn(-c3ccc([N+](=O)[O-])cc3[N+](=O)[O-])c2N)cc1
inactive: DU-145 prostate 107% | K-562 leukemia 87.4% | MALME-3M melanoma 106% | MDA-MB-231 breast 102% | RXF 393 renal 89% | SF-268 CNS 100% | SF-295 CNS 108% | SF-539 CNS 95% | UACC-257 melanoma 103% | M14 melanoma 102%

CN1CCN(Cc2ccc(NC(=O)c3cncc(C#Cc4cnc5ccc(OC6CCOCC6)nn45)c3)cc2C(F)(F)F)CC1
active: DU-145 prostate -89.5% | K-562 leukemia -0.118% | MALME-3M melanoma -87.5% | MDA-MB-231 breast -59.9% | RXF 393 renal -80.9% | SF-268 CNS -58.4% | SF-295 CNS -97% | SF-539 CNS -92.8% | UACC-257 melanoma -72.3% | M14 melanoma -91.2%

O=C(/C=C/c1cccc(F)c1)c1cccc(OCCCCOc2cccc(C(=O)/C=C/c3cccc(F)c3)c2)c1
inactive: DU-145 prostate 107% | K-562 leukemia 100% | MALME-3M melanoma 101% | MDA-MB-231 breast 95.9% | RXF 393 renal 107% | SF-268 CNS 99.7% | SF-295 CNS 105% | SF-539 CNS 110% | UACC-257 melanoma 105% | M14 melanoma 103%

COc1cc2cc(Oc3ccc(NC(=O)c4cc(C(F)(F)F)cc(C(F)(F)F)c4)cc3)c(C)nc2cc1OCCN1CCOCC1
active: RXF 393 renal 1.66%
inactive: DU-145 prostate 87.1% | K-562 leukemia 26.5% | MALME-3M melanoma 69.7% | MDA-MB-231 breast 75.7% | SF-268 CNS 72.6% | SF-295 CNS 29.7% | SF-539 CNS 59.4% | UACC-257 melanoma 57.3% | M14 melanoma 60.5%

CCOC(=O)c1c(NC(=O)c2ccc(C(F)(F)F)cc2)sc2c(CN3CCN(C)CC3)c(O)ccc12
active: DU-145 prostate -39.1% | K-562 leukemia -57.5% | MALME-3M melanoma -56.9% | MDA-MB-231 breast -43.3% | RXF 393 renal -86% | SF-268 CNS -49.5% | SF-295 CNS -58% | SF-539 CNS -89.7% | UACC-257 melanoma -13.5% | M14 melanoma -26.1%

Cn1c(SCC(=O)c2ccc(Br)cc2)nc2ccccc2c1=O
inactive: DU-145 prostate 97.8% | K-562 leukemia 85.2% | MALME-3M melanoma 111% | MDA-MB-231 breast 94.9% | RXF 393 renal 115% | SF-268 CNS 97.5% | SF-295 CNS 97.6% | SF-539 CNS 97.3% | UACC-257 melanoma 108% | M14 melanoma 96.6%

— PubChem BioAssay (NCI)
